Laboratory results as given in PubChem BioAssay (NCI).
About 83,000 compounds went through this panel and 20% of them were active in at least one assay; those are over-represented in the sample as a whole.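 Note: values are percent growth. 100 is the growth of untreated cells, values between 100 and 0 indicate rising inhibition; between -100 and 0 indicates cell death.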 Unmarked numbers belong to inactive results. Active and inactive are the calls of the source. How the source made its calls: active means growth percent below 10; inactive means the rest.

What was measured:
Assay in all cases: NCI-60 one-dose screen, 48 h (100 = growth as untreated, 0 = no growth, -100 = all killed)
Conditions in all cases: 10 µM unless noted
SR leukemia = system: SR leukemia
RPMI-8226 leukemia = system: RPMI-8226 leukemia
OVCAR-8 ovarian = system: OVCAR-8 ovarian
OVCAR-5 ovarian = system: OVCAR-5 ovarian
OVCAR-4 ovarian = system: OVCAR-4 ovarian
SK-OV-3 ovarian = system: SK-OV-3 ovarian
IGROV1 ovarian = system: IGROV1 ovarian
OVCAR-3 ovarian = system: OVCAR-3 ovarian
HS 578T breast = system: HS 578T breast
NCI/ADR-RES ovarian = system: NCI/ADR-RES ovarian

SMILES	growth (SR leukemia)	growth (RPMI-8226 leukemia)	growth (OVCAR-8 ovarian)	growth (OVCAR-5 ovarian)	growth (OVCAR-4 ovarian)	growth (SK-OV-3 ovarian)	growth (IGROV1 ovarian)	growth (OVCAR-3 ovarian)	growth (HS 578T breast)	growth (NCI/ADR-RES ovarian)
Oc1ccc(O)c(-[n+]2ccccc2)c1	93.7%	99.7%	99.5%	108%	108%	98.7%	107%	109%	96%	108%
O=C(Nc1cccc([N+](=O)[O-])c1)Nc1cccc([N+](=O)[O-])c1	38.2%	12.4%	63.3%	89.6%	39.3%	87.6%	63.6%	27.6%	94.6%	52.1%
COc1cc(/C=C2/Oc3cc4occc4c(OC)c3C2=O)ccc1OCC(=O)Nc1ccncc1	102%	91.4%	104%	113%	111%	93.1%	96.3%	99.8%	95.1%	107%
Cc1c(Cl)ccc2c(C(=O)Cl)cc(-c3ccccc3)nc12	91.8%	92.2%	99.7%	97.1%	88.5%	99.4%	107%	104%	98.9%	101%
O=C(c1cc(-c2ccc(Cl)cc2)nc2ccccc12)N1N=C(c2ccccc2)CC1c1cc(-c2ccccc2)nn1-c1ccccc1 (stereo not given)	73.4%	86.8%	87.1%	89.4%	64.3%	93.8%	60.8%	68.8%	89.3%	81.5%
COc1ccc(SC2c3ccc(O)cc3Oc3nc(N)c(C#N)c(N)c32)cc1 (stereo not given)	59.9%	96.7%	98%	129%	92.9%	120%	74.3%	88.1%	94.4%	98.8%
Nc1ncc(-c2ccc3ncnc(Nc4cncc(Cl)c4)c3c2)cn1	73.8%	50.1%	76.8%	52%	66.8%	46.5%	7.85% (active)	59.9%	61.6%	82.2%
CCN(CC)CCN1C(=O)c2c(c3c4ccccc4[nH]c3c3[nH]c4ccccc4c23)C1=O	4.92% (active)	74.9%	78.5%	88.7%	72%	83.1%	83.3%	95.4%	86.7%	71.3%
CC(=O)Cc1cccnc1	104%	93%	97%	109%	108%	114%	100%	116%	95.2%	104%
COc1ccc2c(-c3ccc(F)cc3)c(C#N)c(=NC(C)=O)oc2c1	13.7%	12.3%	50.2%	103%	92.5%	44.6%	54%	18.2%	42.9%	31.2%
c1ccc(-c2nc3sc(C(c4ccccc4)c4ccccc4)nn3c2-c2ccccc2)cc1	80.6%	108%	104%	103%	103%	94.7%	86.4%	100%	106%	95.3%
Cc1ncc(CO)c(C(=O)O)c1O	86.8%	131%	104%	105%	103%	104%	107%	94.8%	102%	104%
C=C1C(=O)O[C@H]2[C@H]1CC/C(COC(=O)c1ccccc1)=C\CC[C@@]1(C)O[C@@H]21	-14.1% (active)	-36.4% (active)	-34.3% (active)	2.5% (active)	5.21% (active)	95.4%	-24.9% (active)	-44.5% (active)	44%	36.2%
NC(CCCC(N)C(=O)c1ccccc1)C(=O)O (stereo not given)	124%	115%	86.2%	103%	97.3%	93%	101%	110%	108%	103%
C=C1C(=O)O[C@H]2[C@H]1CC/C(COC(=O)CCCC(=O)OC/C1=C/CC[C@@]3(C)O[C@H]3[C@H]3OC(=O)C(=C)[C@@H]3CC1)=C\CC[C@@]1(C)O[C@@H]21	0.324% (active)	-9.1% (active)	-9.93% (active)	2.2% (active)	49.2%	74.5%	13.4%	-46.6% (active)	47.1%	83.1%
CCCC(=O)Oc1ccc(/C(=C(\C)c2ccc(OC)cc2)c2ccc(OCCN3CCCCC3)cc2)cc1	-14.9% (active)	56.9%	90.4%	86.4%	75%	79.9%	89.9%	89.4%	84.3%	75.6%
COc1ccc(-c2cc3ccc(N(C)C)cc3nc2N)c(F)c1	12.9%	-19.7% (active)	26.3%	69.6%	42.2%	46.8%	54.3%	34.6%	62.8%	26%
CN(C)c1ccc2cc(-c3nc4ccccc4s3)c(N)nc2c1	20.9%	10.6%	67.8%	121%	78.3%	50.9%	63.6%	11.9%	91.9%	34.3%
O=C1COc2ccccc2C(=O)N1CCCCN1CCCCC1	90.1%	70.9%	94.2%	95.9%	95%	80.4%	92%	110%	102%	98.8%
Cc1cc(SCc2ccc(Cl)cc2Cl)nc(SCc2ccc(Cl)cc2Cl)n1	105%	103%	104%	97.8%	88.2%	116%	99.5%	102%	102%	99.4%
Cc1nccc2c3ccc(OCc4cn(-c5ccc(Br)cc5)nn4)cc3n(CCCc3ccccc3)c12	-29.8% (active)	8.43% (active)	2.18% (active)	49.6%	63.2%	90%	60.4%	104%	-6.57% (active)	-36.1% (active)
CC(C)(C)OC(=O)NCc1cccc(N=C=S)c1	-4.27% (active)	-38.9% (active)	64.4%	65.2%	57.1%	88.2%	43.1%	60.1%	66.1%	71.3%
CN1C(=O)C2(SCC(C(=O)NCC(=O)OC(C)(C)C)N2C(=O)C2CCCCC2)c2ccccc21 (stereo not given)	110%	90.5%	96%	104%	100%	99.8%	101%	107%	97.5%	97.7%
NS(=O)(=O)c1ccc(Nc2nc(O)c(/C=C3\C=Nc4ccccc43)s2)cc1	99.2%	95%	94.5%	111%	125%	102%	92.5%	102%	87.5%	101%
O=S(=O)(CCN1CCOCC1)Nc1cc(-c2ccc3ncnc(Nc4ccc(F)c(Cl)c4)c3c2)cnc1Cl	18.8%	9.83% (active)	16.1%	12.1%	11.5%	-25.4% (active)	-24.1% (active)	-8.19% (active)	-18.3% (active)	48.6%
C=C1C(=O)O[C@H]2[C@H]1CC/C(CNC(=O)/C1=C/CC[C@@]3(C)O[C@H]3[C@H]3OC(=O)C(=C)[C@@H]3CC1)=C\CC[C@@]1(C)O[C@@H]21	92.4%	78.8%	92.2%	111%	86.9%	89.8%	102%	85.1%	112%	99.7%
